Measured values: PubChem BioAssay (NCI)
This is part of a sample that, as a whole, favours compounds with a hit. Of some 83,000 tested, about 20% had one in any assay.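 Single-concentration screen, 48 h exposure, 96-well plates. Endpoint: percent growth. Below 10 = active.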 Active and inactive are the calls of the source.

What was measured:
Assay in all cases: NCI-60 one-dose screen, 48 h (100 = growth as untreated, 0 = no growth, -100 = all killed)
DU-145 prostate = settings: 10 µM unless noted
K-562 leukemia = settings: 10 µM unless noted
MALME-3M melanoma = settings: 10 µM unless noted
MDA-MB-231 breast = settings: 10 µM unless noted
RXF 393 renal = settings: 10 µM unless noted
SF-268 CNS = settings: 10 µM unless noted
SF-295 CNS = settings: 10 µM unless noted
SF-539 CNS = settings: 10 µM unless noted
UACC-257 melanoma = settings: 10 µM unless noted
M14 melanoma = settings: 10 µM unless noted
HCT-15 colon = settings: 10 µM unless noted
HT29 colon = settings: 10 µM unless noted
SNB-19 CNS = settings: 10 µM unless noted
U251 CNS = settings: 10 µM unless noted
PC-3 prostate = settings: 10 µM unless noted
SK-MEL-5 melanoma = settings: 10 µM unless noted
UACC-62 melanoma = settings: 10 µM unless noted
LOX IMVI melanoma = settings: 10 µM
SK-MEL-28 melanoma = settings: 10 µM unless noted

Measured: growth

COc1ccccc1C(=O)NN1C(=O)/C(=C/C2=Cc3ccccc3OC2)SC1=S
inactive: DU-145 prostate 112% | K-562 leukemia 101% | MALME-3M melanoma 99.3% | MDA-MB-231 breast 102% | RXF 393 renal 114% | SF-268 CNS 109% | SF-295 CNS 109% | SF-539 CNS 95.4% | UACC-257 melanoma 108% | M14 melanoma 99.3% | HCT-15 colon 114% | HT29 colon 110% | SNB-19 CNS 97.6% | U251 CNS 101% | PC-3 prostate 91.2% | SK-MEL-5 melanoma 104% | UACC-62 melanoma 91.8% | LOX IMVI melanoma 94% | SK-MEL-28 melanoma 109%

Cc1nc(Nc2ncc(C(=O)Nc3c(C)cccc3Cl)s2)cc(N2CCN(CCCNC(=O)COc3ccc(C4CCC(=O)NC4=O)cc3)CC2)n1 (stereo unspecified)
active: K-562 leukemia 9.96% | MDA-MB-231 breast -4.03% | RXF 393 renal -51.2% | SF-539 CNS 7.74% | HT29 colon -13.6% | LOX IMVI melanoma -96.6%
inactive: DU-145 prostate 41.9% | MALME-3M melanoma 91.6% | SF-268 CNS 43.6% | SF-295 CNS 48.3% | UACC-257 melanoma 77.9% | M14 melanoma 60.2% | HCT-15 colon 68.3% | SNB-19 CNS 47.9% | U251 CNS 62.6% | PC-3 prostate 44.1% | SK-MEL-5 melanoma 73.7% | UACC-62 melanoma 55.4% | SK-MEL-28 melanoma 89.4%

Cc1sc2c(c1C)C(c1ccc(Cl)cc1)=N[C@@H](CC(=O)NCCCCCNC(=O)COc1ccc(C3CCC(=O)NC3=O)cc1)c1nnc(C)n1-2 (stereo partly specified)
active: MDA-MB-231 breast 5.01% | SF-295 CNS 9.91% | SK-MEL-5 melanoma -13.4% | UACC-62 melanoma 3.07%
inactive: DU-145 prostate 88.5% | K-562 leukemia 28.4% | MALME-3M melanoma 13% | RXF 393 renal 45.3% | SF-268 CNS 65.4% | SF-539 CNS 23.1% | UACC-257 melanoma 49.3% | M14 melanoma 17.6% | HCT-15 colon 33% | HT29 colon 13% | SNB-19 CNS 23.8% | U251 CNS 45.2% | PC-3 prostate 11.3% | LOX IMVI melanoma 11.3% | SK-MEL-28 melanoma 48.3%

COc1ccc(-c2ccc(SCC(=O)Nc3ccc(S(N)(=O)=O)cc3Br)nn2)cc1
inactive: DU-145 prostate 72% | K-562 leukemia 101% | MALME-3M melanoma 89.4% | MDA-MB-231 breast 85.1% | RXF 393 renal 89.2% | SF-268 CNS 17.9% | SF-295 CNS 60.2% | SF-539 CNS 42.9% | UACC-257 melanoma 87.9% | M14 melanoma 101% | HCT-15 colon 84.5% | HT29 colon 95.7% | SNB-19 CNS 23.4% | U251 CNS 52.4% | PC-3 prostate 73.5% | SK-MEL-5 melanoma 94.3% | UACC-62 melanoma 83.2% | LOX IMVI melanoma 98.8% | SK-MEL-28 melanoma 99.2%

O=C(c1ccc(OCCN2CCOCC2)cc1)C1[C@H](c2ccc(Cl)cc2)[C@@H](c2ccccc2)NC12C(=O)Nc1ccc(Br)cc12 (stereo partly specified)
active: K-562 leukemia 1.09% | RXF 393 renal -1.59% | HCT-15 colon 8.44% | HT29 colon -76.6% | PC-3 prostate 3.86% | LOX IMVI melanoma -75.2%
inactive: DU-145 prostate 41.6% | MALME-3M melanoma 56.3% | MDA-MB-231 breast 18.2% | SF-268 CNS 39.6% | SF-295 CNS 21.8% | SF-539 CNS 35% | UACC-257 melanoma 39.7% | M14 melanoma 23.8% | SNB-19 CNS 37.4% | U251 CNS 22.6% | SK-MEL-5 melanoma 47.3% | UACC-62 melanoma 38.5% | SK-MEL-28 melanoma 44.1%

CC1=C(C#N)C2=NNCC(c3ccccc3)=NN2C(c2ccccc2)=C1
inactive: DU-145 prostate 111% | K-562 leukemia 110% | MALME-3M melanoma 93.3% | MDA-MB-231 breast 105% | RXF 393 renal 131% | SF-268 CNS 134% | SF-295 CNS 103% | SF-539 CNS 102% | UACC-257 melanoma 96.6% | M14 melanoma 103% | HCT-15 colon 104% | HT29 colon 114% | SNB-19 CNS 97.3% | U251 CNS 96.2% | PC-3 prostate 106% | SK-MEL-5 melanoma 106% | UACC-62 melanoma 96% | LOX IMVI melanoma 109% | SK-MEL-28 melanoma 109%

Cc1ccccc1[C@H]1C(C(=O)c2ccc(Cl)cc2)C2(N[C@@H]1c1ccccc1)C(=O)Nc1ccc(Cl)cc12 (stereo partly specified)
active: DU-145 prostate 5.12% | K-562 leukemia -2.2% | MALME-3M melanoma -33.3% | MDA-MB-231 breast -72.2% | RXF 393 renal -67.7% | SF-295 CNS -22.5% | SF-539 CNS -58.1% | UACC-257 melanoma 4.82% | M14 melanoma -78.4% | HCT-15 colon -69.1% | HT29 colon -88.5% | U251 CNS -82.9% | PC-3 prostate -26.9% | SK-MEL-5 melanoma 0.559% | UACC-62 melanoma -55.5% | LOX IMVI melanoma -100% | SK-MEL-28 melanoma -23.4%
inactive: SF-268 CNS 29.3% | SNB-19 CNS 17.4%

C=C1CC[C@@H]2[C@]3(C)COC(c4ccccc4)O[C@@H]3CC[C@@]2(C)[C@@H]1C/C=C1/C(=O)OCC1OC(C)=O (stereo partly specified)
active: K-562 leukemia -39.6% | MALME-3M melanoma -54.8% | MDA-MB-231 breast -83.1% | RXF 393 renal -87.7% | SF-295 CNS -4.5% | SF-539 CNS -100% | UACC-257 melanoma -49.6% | M14 melanoma -86.9% | HCT-15 colon -87.3% | HT29 colon -93.1% | U251 CNS -89.9% | PC-3 prostate -41.4% | SK-MEL-5 melanoma -45.1% | UACC-62 melanoma -82.7% | LOX IMVI melanoma -100% | SK-MEL-28 melanoma -86.9%
inactive: DU-145 prostate 22.5% | SF-268 CNS 35.1% | SNB-19 CNS 55.5%

COc1ccc(-c2nc3cc(C)ccc3n2CC(=O)N=Nc2c(O)[nH]c3ccc(Cl)cc23)cc1
active: K-562 leukemia 4.54% | MALME-3M melanoma -56.9% | MDA-MB-231 breast -43.8% | RXF 393 renal -63.2% | SF-295 CNS -67.5% | SF-539 CNS -52.7% | UACC-257 melanoma -31.2% | M14 melanoma -44.6% | HCT-15 colon -71.2% | HT29 colon -71.1% | U251 CNS -73.9% | PC-3 prostate 9.75% | SK-MEL-5 melanoma -36.2% | UACC-62 melanoma -52.3% | LOX IMVI melanoma -93.4% | SK-MEL-28 melanoma -67.6%
inactive: DU-145 prostate 15% | SF-268 CNS 21.6% | SNB-19 CNS 31.4%

Cc1ccc([C@H]2C(C(=O)c3ccc(Cl)cc3)C3(N[C@@H]2c2ccccc2)C(=O)Nc2ccc(Br)cc23)cc1 (stereo partly specified)
inactive: DU-145 prostate 82.5% | K-562 leukemia 26.6% | MALME-3M melanoma 92.2% | MDA-MB-231 breast 49.7% | RXF 393 renal 33.6% | SF-268 CNS 100% | SF-295 CNS 52.4% | SF-539 CNS 79.7% | UACC-257 melanoma 71.6% | M14 melanoma 44.3% | HCT-15 colon 50.8% | SNB-19 CNS 66.5% | U251 CNS 47.9% | PC-3 prostate 16.7% | SK-MEL-5 melanoma 88% | UACC-62 melanoma 45.9% | LOX IMVI melanoma 35.9% | SK-MEL-28 melanoma 77.9%
active: HT29 colon 7.2%

CC(C)c1sc(NC(=O)c2cc(NC(=O)c3cc(NC(=O)c4cscn4)cn3C)cn2C)nc1C(=O)NCCCN(C)C
active: K-562 leukemia 8.89% | MALME-3M melanoma -51.7% | MDA-MB-231 breast -33.3% | RXF 393 renal -47.2% | SF-539 CNS -33.6% | UACC-257 melanoma 7.52% | HT29 colon 2.45% | SNB-19 CNS -9.66% | U251 CNS -38.4% | PC-3 prostate -26.3% | SK-MEL-5 melanoma -3.44% | UACC-62 melanoma -73.5% | LOX IMVI melanoma -94% | SK-MEL-28 melanoma -16.3%
inactive: DU-145 prostate 16.4% | SF-268 CNS 16.3% | SF-295 CNS 58.7% | M14 melanoma 45% | HCT-15 colon 98.6%

C=C1CCC2C3(C)COC(c4ccccc4)OC3CCC2(C)C1CC(Sc1ccccc1)C1=CCOC1=O (stereo unspecified)
inactive: DU-145 prostate 70.6% | MALME-3M melanoma 92.8% | MDA-MB-231 breast 62.5% | RXF 393 renal 72.7% | SF-268 CNS 83.3% | SF-295 CNS 62.7% | SF-539 CNS 17.7% | UACC-257 melanoma 63.8% | M14 melanoma 53.7% | HT29 colon 13.8% | SNB-19 CNS 85.5% | U251 CNS 17.5% | PC-3 prostate 29.3% | SK-MEL-5 melanoma 55.2% | UACC-62 melanoma 39.5% | SK-MEL-28 melanoma 82.5%
active: K-562 leukemia 7.88% | HCT-15 colon 5.46% | LOX IMVI melanoma -98%

CC12CC[C@@H]3[C@]4(C)COC(c5c(F)cccc5F)O[C@@H]4CC[C@@]3(C)[C@@H]1CC(C1=CCOC1=O)O2 (stereo partly specified)
inactive: DU-145 prostate 76.6% | K-562 leukemia 66.6% | MALME-3M melanoma 60.4% | MDA-MB-231 breast 36.5% | RXF 393 renal 83.8% | SF-268 CNS 70.3% | SF-295 CNS 69.1% | SF-539 CNS 33.8% | UACC-257 melanoma 64.6% | M14 melanoma 66.5% | HCT-15 colon 80.4% | HT29 colon 76.5% | SNB-19 CNS 63.2% | U251 CNS 80% | PC-3 prostate 56.4% | SK-MEL-5 melanoma 47.4% | UACC-62 melanoma 50.4% | LOX IMVI melanoma 73.1% | SK-MEL-28 melanoma 88.8%

Clc1cccc(N/N=C/c2c[nH]c3ccc(Br)cc23)n1
active: K-562 leukemia -26% | MDA-MB-231 breast -67.7% | SF-295 CNS -9.75% | SF-539 CNS -1.26% | PC-3 prostate 7.77% | UACC-62 melanoma 1.6% | LOX IMVI melanoma -60.9%
inactive: DU-145 prostate 64.1% | MALME-3M melanoma 39% | RXF 393 renal 31.6% | SF-268 CNS 40.8% | UACC-257 melanoma 57.6% | M14 melanoma 15.2% | HCT-15 colon 22.3% | HT29 colon 23.6% | SNB-19 CNS 20.5% | U251 CNS 17.1% | SK-MEL-5 melanoma 40.3% | SK-MEL-28 melanoma 49.1%
